Our source for the max activation and Potency values is PubChem BioAssay (Tox21).

Records with an inconclusive call do not appear. Calls of active or inactive are those of the source. Calls follow the shape of the dose curve; as a rule, active = well fitted activation curve with a large enough effect in the repeat runs; inconclusive = weak or mixed curves; inactive = no such curve, though single readings can be large or run the other way.
% is scaled to controls: 0 for no effect and ±100 for the full control effect; potency is read from the fitted curve at half-maximal effect.

Chain of Nuclear receptor subfamily 1 group I member 2 (Rattus norvegicus) (Q9R1A7 whole entry, looked up): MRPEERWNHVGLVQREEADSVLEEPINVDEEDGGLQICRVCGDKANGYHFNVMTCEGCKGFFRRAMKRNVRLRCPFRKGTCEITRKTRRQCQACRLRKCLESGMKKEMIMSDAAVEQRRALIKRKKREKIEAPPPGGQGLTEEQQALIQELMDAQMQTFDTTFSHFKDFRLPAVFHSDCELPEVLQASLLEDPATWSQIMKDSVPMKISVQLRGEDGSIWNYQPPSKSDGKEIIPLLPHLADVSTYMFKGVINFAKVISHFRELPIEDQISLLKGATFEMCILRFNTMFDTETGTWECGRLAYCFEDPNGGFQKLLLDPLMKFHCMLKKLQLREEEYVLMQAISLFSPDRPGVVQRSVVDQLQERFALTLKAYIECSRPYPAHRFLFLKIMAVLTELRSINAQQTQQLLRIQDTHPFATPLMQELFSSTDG

In one experiment the target is Nuclear receptor subfamily 1 group I member 2 (Rattus norvegicus) (UniProt Q9R1A7). Kind of experiment: Rat pregnane X receptor (rPXR) activation by small molecules, qHTS assay (AID 1346983). Also: nearly all actives have a fitted effect of over 20% in size. The conditions noted are these: rPXR luciferase reporter cells, One-Glo luminescence, 24 h; max activation: hits give high values. The essentials:
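Cell-based rPXR luciferase reporter assay, 2,000 cells per well, rested 5hr at 37 C before compound addition in DMSO, then 24 hr at 37 C. One-Glo reagent was added and luminescence read after 30 min at room temperature.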
In the case of `CN1CCN(c2c(F)cc3c(=O)c(C(=O)O)cn4c3c2SCC4)CC1`, the max activation is -4.92% (inactive).

For `CCN[C@H]1CN(CCCOC)S(=O)(=O)c2sc(S(N)(=O)=O)cc21`, the max activation was -3.62% (inactive).

Regarding `C[C@@H]1CN(c2c(F)c(N)c3c(=O)c(C(=O)O)cn(C4CC4)c3c2F)C[C@H](C)N1`, the max activation is -3.87% (inactive).

`CCc1cc(Cl)c(OC)c(C(=O)NC[C@@H]2CCCN2CC)c1O`: the max activation is -0.901% (inactive).

With `NC1=NCC2c3ccccc3Cc3ccccc3N12` (stereo not drawn), the max activation was 0.173% (inactive).

With `CCCNC(C)C(=O)Nc1c(C)csc1C(=O)OC` (stereo not drawn), the max activation was -1.55% (inactive).

For the compound `CO[C@@]1(NC(=O)CSCC#N)C(=O)N2C(C(=O)O)=C(CSc3nnnn3C)CS[C@@H]21`, the max activation is -3.26% (inactive).

`CCCCCCCCCCCCCCCCOP(=O)([O-])OCC[N+](C)(C)C`: the max activation was 0.239% (inactive).

On to `NCCC(O)(P(=O)(O)O)P(=O)(O)O`, for which the max activation is -0.383% (inactive).

`C[C@@H]1CN(c2c(F)c(F)c3c(=O)c(C(=O)O)cn(C4CC4)c3c2F)C[C@H](C)N1`: the max activation was -2.98% (inactive).

On to `C[C@@H](N)C(=O)O`, for which the max activation was -2.77% (inactive).

Regarding `CC1(C)O[C@@H]2C[C@H]3[C@@H]4CCC5=CC(=O)CC[C@]5(C)[C@@]4(F)[C@@H](O)C[C@]3(C)[C@]2(C(=O)CCl)O1`, the Potency is 1 µM (active).

As for `CN1C(=O)CC(c2ccccc2)C1=O` (stereo not drawn), the max activation was -2.73% (inactive).

For `CCc1nnc(NS(=O)(=O)c2ccc(N)cc2)s1`, the max activation is -2.73% (inactive).

Consider `CCN(CC)CCNC(=O)COc1ccc(Cl)cc1`, for which the max activation was -3.06% (inactive).

For a further experiment, the target named is Nuclear receptor subfamily 1 group I member 2 (Homo sapiens) (UniProt O75469). In words: CYP3A4 induction through human pregnane X receptor (PXR) by small molecules, qHTS assay (AID 1346984). Also: nearly all actives have a fitted effect of over 40% in size. The note with it: DPX-2 HepG2 PXR, CYP3A4-luciferin luminescence, 24 h; series mostly up to 46.1 µM. The essentials:
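Luminescence readout: luciferase signal after One-Glo (30 min, room temperature), following 3 h at 37C with 3uM final Luciferin-IPA P450 substrate. Cells were DPX-2 (HepG2, PXR/CYP3A4-luc co-transfected) dosed for 24 h.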
Consider `CN1CCN(c2c(F)cc3c(=O)c(C(=O)O)cn4c3c2SCC4)CC1`, for which the Potency result was “inactive”.

As to `CCN[C@H]1CN(CCCOC)S(=O)(=O)c2sc(S(N)(=O)=O)cc21`, the Potency result was “inactive”.

`C[C@@H]1CN(c2c(F)c(N)c3c(=O)c(C(=O)O)cn(C4CC4)c3c2F)C[C@H](C)N1`: the Potency entry is “inactive”.

For the compound `CCc1cc(Cl)c(OC)c(C(=O)NC[C@@H]2CCCN2CC)c1O`, the Potency was 15.8 µM (active).

Consider `CCCNC(C)C(=O)Nc1c(C)csc1C(=O)OC` (stereo not drawn), for which the Potency result is “inactive”.

Regarding `CO[C@@]1(NC(=O)CSCC#N)C(=O)N2C(C(=O)O)=C(CSc3nnnn3C)CS[C@@H]21`, the Potency result was “inactive”.

Turning to `CCCCCCCCCCCCCCCCOP(=O)([O-])OCC[N+](C)(C)C`, the Potency entry is “inactive”.

On to `NCCC(O)(P(=O)(O)O)P(=O)(O)O`, for which the Potency entry is “inactive”.

With `C[C@@H]1CN(c2c(F)c(F)c3c(=O)c(C(=O)O)cn(C4CC4)c3c2F)C[C@H](C)N1`, the Potency entry is “inactive”.

As for `C[C@@H](N)C(=O)O`, the Potency result was “inactive”.

Turning to `CCc1nnc(NS(=O)(=O)c2ccc(N)cc2)s1`, the Potency entry was “inactive”.

In the case of `CCCCC(=O)O[C@]1(C(=O)CO)[C@H](C)C[C@H]2[C@@H]3CCC4=CC(=O)C=C[C@]4(C)[C@@]3(F)[C@@H](O)C[C@@]21C`, the Potency entry was “inactive”.

As for `CCN(CC)CCNC(=O)COc1ccc(Cl)cc1`, the Potency result is “inactive”.
